A selection: hits, their analogues and other compounds. The true share with any hit is near 11%.
NS1 inh = influenza NS1 inhibition | AID 2326 | 270,000 compounds, 0.4% hits | Potency, µM (highest dose often 46.1 µM), for inactives: top-dose activity, positive = more growth; calls by dose curve; also: actives are rising curves; nearly all actives have a fitted effect of over 50% in size
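Read-out: OD600 growth recovery of NS1-expressing budding yeast. Cells grown overnight at 30C in -URA glucose medium, washed, resuspended and diluted 1:100 in 2% galactose assay medium, pH 6.0. Same strain lacking NS1 served as positive control.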
Pf growth 96h = P. falciparum growth inhibition at 96 hours; P. falciparum luciferase reporter growth, 96 h; Potency, µM (top dose mostly 28.7 µM), inactives show top-dose activity change, negative = inhibition, usual class: inhibitors; 320,000 compounds, 6.9% hits; AID 504834; also: % is scaled to controls: 0 for no effect and ±100 for the full control effect
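Two parasite generations (96 h, 37 C, 5% CO2) of compound exposure in infected erythrocytes (0.05% parasitemia, 2% hematocrit). Luciferase-reporter P. falciparum; decreased luminescence indicates inhibited growth, aimed at apicoplast-acting delayed death.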
Pf growth 48h = inhibits P. falciparum growth in the first generation, 48 h; P. falciparum luciferase growth in erythrocytes, 48 h; Potency, µM (top dose mostly 28.7 µM), without a hit: at the highest dose activity change, negative = inhibition, most hits filed as inhibitors; 310,000 compounds, 5.9% hits; AID 504832; also: % is scaled to controls: 0 for no effect and ±100 for the full control effect
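First compound was added to culture medium, then infected red cells at 0.1% parasitemia and 2% hematocrit (final). After incubation at 37 C under 5% CO2, luciferase detection reagent was dispensed and light output recorded.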
Sm TGR inh = inhibitors of Schistosoma mansoni thioredoxin glutathione reductase | purified TGR, DTNB reduction, TNB absorbance 405 nm | Potency, µM (top dose mostly 114 µM), for the others: at the top dose activity change, negative = inhibition, hits mostly inhibitors | 360,000 compounds, 3% hits; also: % is scaled to controls: 0 for no effect and ±100 for the full control effect; nearly all actives have a fitted effect of over 60% in size
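TGR 20 nM + NADPH 100 uM (dispensed conc.), cpd preinc 15 min RT; start with NADPH (500 uM addition) then DTNB (15 mM addition). Kinetic TNB absorbance, 405 nm filter. Four-parameter Hill fit across titration.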
AMA1-RON2 inh = inhibitors of Plasmodium falciparum AMA1-RON2 interaction | AID 720542 | Potency, µM (titrated, usually from 58.2 µM), for inactives: at the highest dose activity change, negative = inhibition, actives largely listed as inhibitors | AlphaScreen AMA1-biotinylated RON2 peptide binding | 360,000 compounds, 0.2% hits;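 also: 0% = vehicle wells and -100% = peptide control; nearly all actives have a fitted effect of over 45% in size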
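AMA1 (3D7) with his tag at 25 nM final met compounds first, then biotinylated RON2 peptide at 25 nM; detection used donor plus acceptor beads, 10 µg/mL apiece, read by AlphaScreen after 30 min at room temperature.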
An asterisk follows results filed as active; i = inactive; ? = inconclusive; · = not tested or not shown; [ ] = another dose, or the depositor's remark. Unless noted, calls follow the shape of the dose curve; as a rule, active = well fitted curve in the direction sought with a large enough effect; inconclusive = small, poorly fitted or top-dose-only effect, or another doubt; inactive = no such curve, though single readings can be large; an effect the other way counts as inactive or inconclusive. Potency is read from the fitted curve at half-maximal effect.

SMILES	NS1 inh	Pf growth 96h	Pf growth 48h	Sm TGR inh	AMA1-RON2 inh
O=C(Nc1ccncc1)c1ccc(F)cc1	-28%	5.2µM*	·	6%	12%
CCN(CC)CCCNC(=O)Cn1nc(N2CCN(c3ccccc3OC)CC2)ccc1=O	·	·	·	11%	·
CCOc1ccc(NC(=O)COC(=O)CNC(=O)c2ccc(-c3ccccc3)cc2)cc1	·	-11%	7%	-5%	2%
Cc1ccc(C)c(NC(=O)CCN2CCC(C)CC2)c1	-2%	5.2µM*	10%	?	1%
Cc1ccc(C)c(NS(=O)(=O)c2cc3c4c(c2)CC(=O)N4CCC3)c1	20%	3%	10µM*	-2%	-5%
CCc1ccc(N2C(=O)c3sc4nnc(-c5ccccc5)c(=O)n4c3C2=O)cc1	5%	36%	-9%	10µM*	-1%
COc1cc(CCC(=O)N2CC(C)OC(C)C2)cc(OC)c1OC (stereo not given)	9%	19%	-3%	0%	1%
O=C(CC(Nc1ccccc1)C(=O)O)c1ccccc1 (stereo not given)	-56%	·	174%	2.2µM*	11%
Fc1ccccc1-c1nc(-c2ccccc2)no1	4%	23%	i	-20%	4%
CC(O)CNc1nc2sc3c(c2c(=O)n1CCc1ccccc1)CCCCC3 (stereo not given)	12%	0%	12µM*	4%	-12%
Cc1ccc2cc(CN(Cc3ccc4c(c3)OCO4)Cc3nnnn3Cc3ccco3)c(=O)[nH]c2c1	13%	4%	?	?	1%
CCn1c(SCC(=O)N2CCCC2)nnc1-c1ccc(S(=O)(=O)N2CCCCCC2)cc1	-10%	?	9.3µM*	2%	-4%
COCCNc1nnc(SCC(=O)NC(=O)c2ccccc2)s1	·	17%	0%	2%	-4%
CCN1CCN(Cc2ccc(NC(=O)c3ccc(C)c(NC(=O)N4CCNC4=O)c3)cc2C(F)(F)F)CC1	2%	?	?	-6%	-10%
COc1ccc(CN2C(=O)C(Cc3ccccc3)Nc3ncnc(N4CCc5ccccc5C4)c32)cc1 (stereo not given)	·	5.2µM*	7.4µM*	?	·
Cc1ccc(C#CC[N+]2(CC#Cc3ccc(C)cc3)CCCCC2)cc1	0%	?	0.59µM*	-35%	5%
O=C(CSc1nnc2ccccn12)NNC(=O)c1ccc(F)cc1	·	14%	17%	2%	21%
COc1ccc(-c2nc(S(=O)(=O)c3ccccc3)c(N3CCCC3)o2)cc1	·	·	·	·	-8%
CCCCN1CCNC[C@@H]1Cc1ccc(O)cc1	·	37%	?	-16%	0%
Cc1ccc(S(=O)(=O)CC(=O)N(CCCN2CCOCC2)c2nc3c(F)cccc3s2)cc1	·	32%	19%	0%	-13%
Cc1ccc(NC(=S)Nc2ccc(S(=O)(=O)N3CCOCC3)cc2)cc1S(=O)(=O)N1CCOCC1	·	-19%	1%	16µM*	76%
O=C(N/N=C/c1ccccn1)c1ccc(Cl)c(Cl)c1	-101%	?	15µM*	5%	·
COc1ccc(C(=O)OCC(=O)N(C)C2CCS(=O)(=O)C2)cc1Br (stereo not given)	·	-11%	-20%	-2%	15%
CC(=O)Nc1nc2c(s1)CCc1ccccc1-2	-6%	62%	67%	6%	-8%
COc1ccc(-c2nn(-c3ccccc3)cc2/C=N/Nc2ccc3ccccc3n2)cc1OC	11%	2.3µM*	2.6µM*	6%	-5%
O=C(NCCc1ccccn1)C1CCCN(S(=O)(=O)Cc2ccccc2)C1 (stereo not given)	-8%	3.7µM*	·	6%	27%
CCOC(=O)c1c(S(=O)(=O)NCC(=O)N2CCN(c3ccccc3)CC2)c(C)n(C)c1C	0%	22%	-2%	-13%	-6%
COc1ccc(N(C)S(=O)(=O)c2cccc(C(=O)NCc3ccc(C)cc3)c2)cc1	·	5.9µM*	-11%	5%	4%[11.6 µM]
Cc1cccc(NC(=O)CNC(=O)c2ccc3nc[nH]c3c2)c1C	·	35%	7%	2%	-18%

Bioassay records (PubChem BioAssay)
